Measured values as given in PubChem BioAssay AID1347416 (National Center for Advancing Translational Sciences (NCATS), 2020).
Hit rate of the full screen: of about 4,100 compounds, about 1,600 (39%) were called active. Not shown: some 25% with an inconclusive outcome. Some of the results follow. Unmarked numbers belong to inactive results. The call rests on the fitted dose curve; in most records, active means well fitted inhibition curve with a large enough effect; inconclusive means small, poorly fitted or top-dose-only effect; inactive means no such curve, though single readings can be large or run the other way.

Test: qHTS Validation assay for Inhibitors of Plasmodium falciparum Dd2 growth in vitro; further: nearly all actives have a fitted effect of over 70% in size
Conditions: P. falciparum Dd2 in RBCs, SYBR Green growth, 72 h; series mostly up to 28.7 µM; activity change, negative = inhibition: at the top concentration
How it was run: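 P. falciparum Dd2-infected red blood cells (2.5% hematocrit, 0.3% parasitemia) grown 72 h at 37 °C under 5% O2 with compounds in a titration, 29 uM to 0.5 nM final. Growth read as SYBR Green-1 fluorescence after ~16 h lysis; artesunate 300 nM as positive control.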
On the % scale 0 is the no-effect control and ±100 the full control effect; potency means the concentration at half of the fitted maximal effect.

Compound	activity change, negative = inhibition [%]	Potency
Cc1ccc2sc(N3CCN(C(=O)c4ccc([N+](=O)[O-])o4)CC3)nc2c1C	–	5310 nM (active)
O=C(c1ccsc1)N1CC(n2cc(-c3ccccc3)nn2)C1	16.2	–
CCOc1ccc(N2C(N)=NC(N)=NC2(C)C)cc1	47.6	–
CCn1cnnc1-c1nn(C)c2c1CN(C(=O)CC(C)C)CC2	22.8	–
Cc1sc2ncnc(SC(C)C(=O)N3c4ccccc4Sc4ccccc43)c2c1C (centres undefined)	-2.6	–
Cc1ccc(S(=O)(=O)NC[C@H]2O[C@H](Cc3cc(-c4cccc(O)c4)on3)CC[C@@H]2O)cc1	-18.8	–
Cc1ccc(C)c2sc(N3CCN(C(=O)c4ccc([N+](=O)[O-])o4)CC3)nc12	–	4730 nM (active)
COC(=O)c1ccc(NC(=O)CSc2nc3cc4ccccc4cc3[nH]2)cc1	-17.5	–
CC(=O)N1CCCc2cc(S(=O)(=O)N3CCCC(C(=O)Nc4ccc(C)c(C)c4)C3)ccc21 (centres undefined)	-16.8	–
CCOc1cc(C(=O)N2CCC(CC3CC(c4cccc(Br)c4)=NO3)(C(=O)NCC3CCCCC3)CC2)cc(OCC)c1OCC (centres undefined)	–	1680 nM (active)
CCC(=O)N(C1CCOCC1)C1CCN(Cc2cccc(Cl)c2)CC1	9.38	–
CNC(=O)[C@H]1C[C@H](Oc2ccccc2)CN1Cc1c[nH]c2ccc(OC)cc12	-11.3	–
COc1ccc(OC)c(NC(=O)c2cc(-c3cc(Cl)ccc3O)n[nH]2)c1	–	4730 nM (active)
COc1ccccc1N(CC(=O)Nc1cc(C)cc(C)c1)S(C)(=O)=O	20.6	–
O=C(COc1ccc(F)cc1)N1CCC(c2noc(-c3ccncc3)n2)C1 (centres undefined)	-28.6	–
CC(C)N(C)Cc1nnnn1CC(=O)N1CCC(O)(c2cccnc2)CC1	51.6	–
COc1ccc2nc(N3CCN(C(=O)c4ccc([N+](=O)[O-])o4)CC3)sc2c1	–	4730 nM (active)
CC(NCc1ccccc1O)C12CC3CC(CC(C3)C1)C2 (centres undefined)	–	94.4 nM (active)
CCN(CC)CCCC(C)Nc1cc(/C=C/c2ccccc2Cl)nc2cc(Cl)ccc12 (centres undefined)	–	842 nM (active)
Cc1nccn1CC(=O)N1C[C@@H](COCC2CC2)[C@H](c2ccncc2)C1	34.9	–
COc1ccccc1-c1cc(C(=O)N2CCN(S(=O)(=O)c3ccc(C)cc3)CC2)[nH]n1	–	7500 nM (active)
COC(=O)C1=C(C)NC(C)=C(C(=O)OC(C)(C)CN(C)CCC(c2ccccc2)c2ccccc2)C1c1cccc([N+](=O)[O-])c1 (centres undefined)	–	2990 nM (active)

Compound	activity change, negative = inhibition [%]	Potency
COc1ccc(C(=O)NCc2nnc3c(-c4nc(C5CC5)no4)cccn23)c(C)c1	-12.6	–
CC(C)(C)OC(=O)N1CCC(CC2CC(c3ccccc3)=NO2)(C(=O)NCc2ccccc2)CC1 (centres undefined)	–	2660 nM (active)
CN(C)C[C@@H]1CN(S(C)(=O)=O)C[C@H]1NC(=O)c1ccccc1	12.9	–
CCOc1cc(C(=O)N2CCC(CC3CC(c4ccc(Cl)cc4)=NO3)(C(=O)NCC3CCCCC3)CC2)cc(OCC)c1OCC (centres undefined)	–	842 nM (active)
CCCCCCCNC(=O)C1(CC2CC(c3ccc(Cl)cc3)=NO2)CCN(C(=O)c2cc(OCC)c(OCC)c(OCC)c2)CC1 (centres undefined)	–	3350 nM (active)
COc1ccc(NC(=O)c2cc3n(n2)CC(c2ccc(Cl)cc2)OC3)cc1Cl (centres undefined)	20.3	–
COc1cc(OC)c(C(=O)N2CCCC2)cc1OC	30.6	–
COc1cccc(OCCn2cc(C(=O)c3ccco3)c3ccccc32)c1	54.6	–
O=C(NC1CCCN(c2cc(-c3ccccc3)[nH]n2)C1)c1cccc(Cl)c1 (centres undefined)	-27.5	–
CCCCCCCNC(=O)C1(CC2CC(c3cccc(Br)c3)=NO2)CCN(C(=O)c2cc(OCC)c(OCC)c(OCC)c2)CC1 (centres undefined)	–	10600 nM (active)
CN(C)c1ccc(CC(=O)N2CC[C@@](C)(O)[C@@H](O)C2)cc1	24.5	–
O=C(Nc1ccc(S(=O)(=O)N2CCOCC2)cc1)c1cc(-c2cc(Cl)ccc2O)n[nH]1	–	2660 nM (active)
OC(Cc1ccncc1)(c1ccccc1)c1ccccc1	-3.46	–
Cc1cc(O)c(-c2cc(C(=O)Nc3ccc(S(=O)(=O)N4CCOCC4)cc3)[nH]n2)cc1C	–	1680 nM (active)
Cc1noc(CN(C)C(=O)C2C3C(=O)N(Cc4ccc(C)c(C)c4)C[C@@]34C=C[C@@H]2O4)n1 (some centres undefined)	30	–
CC(Oc1ccccc1)C(=O)Nc1cnc(-c2cccc(Cl)c2)nc1 (centres undefined)	-22.4	–
Cc1cc(Cl)ccc1-c1ccc(CNC2CN(C(=O)OC(C)(C)C)C2)cc1	37	–
COC(=O)C1=C(C)NC(C)=C(C(=O)OCCCN2CCC(c3ccccc3)(c3ccccc3)CC2)C1c1cccc([N+](=O)[O-])c1 (centres undefined)	–	2990 nM (active)
CN(C)c1ccc(CN2CCC3(C2)C(=NC2CCCCC2)NC(=O)N3c2cccnc2)cc1 (centres undefined)	-28.4	–
Cc1ccc(Cl)cc1N1CCN(C(=O)c2ccc3c(Cl)c4c(nc3c2)CCCC4)CC1	-6.77	–
Cc1ccc(Sc2ccc(NC(=O)CCl)cc2)cc1C	–	9440 nM (active)
COc1ccc(Cl)cc1NC(=O)c1sc(-n2nc(C)c(Cc3ccccc3)c2C)nc1C	28.8	–
